Data taken from the supplement of paper PMC8253809.

What was measured:
Test in all cases: growth inhibition (% activity, log2 RLU normalised to DMSO / staurosporine); higher = more growth inhibition
Conditions in all cases: 33 µM
DIPGX29 = system: DIPGX29 (H3.3 K27M diffuse intrinsic pontine glioma line)
How it was run: (§1)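 Cells (pHGG lines and H9-derived neural stem cells) were plated on Geltrex-coated 384-well plates and exposed to approved drugs at a single final concentration of about 33 μM, in triplicate, for 7 days at 37 °C, 5% CO2. Log2-transformed CellTiter-Glo luminescence was normalised per plate to % activity between solvent and positive control wells, and the growth-inhibition value is the median over replicates.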

DIPGX37 = system: DIPGX37 (H3.3 K27M diffuse intrinsic pontine glioma line)
How it was run: as §1

DIPGX7 = system: DIPGX7 (H3.3 K27M diffuse intrinsic pontine glioma line)
How it was run: as §1

DIPGX9 = system: DIPGX9 (diffuse intrinsic pontine glioma line)
How it was run: as §1

HGGX39 = system: HGGX39 (paediatric high-grade glioma line)
How it was run: as §1

HGGX6 = system: HGGX6 (H3.3 G34R paediatric high-grade glioma line)
How it was run: as §1

HNSC = system: HNSC
How it was run: as §1

SUDIPGIV = system: SUDIPGIV (diffuse intrinsic pontine glioma line)
How it was run: as §1

SUDIPGVI = system: SUDIPGVI (diffuse intrinsic pontine glioma line)
How it was run: as §1

SUDIPGXIII = system: SUDIPGXIII (diffuse intrinsic pontine glioma line)
How it was run: as §1

Row | SMILES | growth inhibition (DIPGX29) | growth inhibition (DIPGX37) | growth inhibition (DIPGX7) | growth inhibition (DIPGX9) | growth inhibition (HGGX39) | growth inhibition (HGGX6) | growth inhibition (HNSC) | growth inhibition (SUDIPGIV) | growth inhibition (SUDIPGVI) | growth inhibition (SUDIPGXIII)
1 | CC(=O)[C@H]1CC[C@H]2[C@@H]3CCC4=CC(=O)CC[C@]4(C)[C@H]3CC[C@]12C | 1.09% | 3.02% | 4.3% | 2% | 4.64% | 5.84% | 2.02% | -1.26% | 1.04% | 1.18%
2 | CC1=C(C(=O)OC(C)C)C(c2cccc([N+](=O)[O-])c2)C(C(=O)OC2CN(C(c3ccccc3)c3ccccc3)C2)=C(N)N1 (stereo not given) | 9.28% | 5.94% | 22.2% | 3.53% | 13.3% | 15.6% | 58% | 14.3% | 27.2% | 11.7%
3 | COc1ccc2c(c1OC)C(=O)O[C@@H]2[C@H]1c2c(cc3c(c2OC)OCO3)CCN1C | -0.0995% | 0.428% | -0.697% | -1.08% | 0.078% | 1.48% | -1.88% | -0.28% | -0.0763% | 1.03%
4 | CC(O)(P(=O)(O)O)P(=O)(O)O | -0.191% | 1.06% | -0.11% | -0.168% | -1.7% | 1.43% | -0.64% | -0.506% | 1.73% | 0.673%
5 | CN(C)CCCC1(c2ccc(F)cc2)OCc2cc(C#N)ccc21 (stereo not given) | 1.68% | 3.31% | 3.03% | 1.7% | 2.63% | 3.21% | -0.115% | 1.18% | 1.71% | 0.506%
6 | Cc1ccnc2c1NC(=O)c1cccnc1N2C1CC1 | 0.291% | 2.43% | 0.516% | -1.16% | 0.921% | -1.94% | 2% | 1.95% | 0.484% | 0.637%
7 | CO[C@H]1C[C@@H]2CC[C@@H](C)[C@@](O)(O2)C(=O)C(=O)N2CCCC[C@H]2C(=O)O[C@H]([C@H](C)C[C@@H]2CC[C@@H](O)[C@H](OC)C2)CC(=O)[C@H](C)/C=C(\C)[C@@H](O)[C@@H](OC)C(=O)[C@H](C)C[C@H](C)/C=C/C=C/C=C/1C | 6.5% | 0.955% | 6.15% | 16.4% | 10.5% | 10.3% | 10.4% | 4.5% | 6.53% | 0.792%
8 | CCCCCCCCCCCC[N+](C)(C)CCOc1ccccc1 | 59% | 58.8% | 53.9% | 57.2% | 62.1% | 56.8% | 55.6% | 55.7% | 63.2% | 70.1%
9 | CCC(=O)OCC(=O)[C@@]1(OC(=O)CC)[C@@H](C)C[C@H]2[C@@H]3CCC4=CC(=O)C=C[C@]4(C)[C@@]3(Cl)[C@@H](O)C[C@@]21C | 2.67% | -2.69% | 1.9% | 4.04% | 3.24% | 1.72% | 0.321% | -1.55% | -0.46% | 0.862%
10 | CC(=O)OCC[N+](C)(C)C | 1.68% | 3.32% | 3.73% | 1.49% | 1.63% | 1.69% | 4.52% | 1.04% | 2.81% | -0.303%
11 | S=c1[nH]cnc2nc[nH]c12 | 20.1% | 10.9% | 25.3% | 10.6% | 23.2% | 24.2% | 58.1% | 28.8% | 13.4% | 18.8%
12 | O=C(c1ccccc1)c1ccc2n1CCC2C(=O)O (stereo not given) | 1.07% | -0.408% | 0.977% | -1.13% | -0.11% | 1.54% | -1.61% | -5.47% | 0.251% | 0.0715%
13 | OCCN1C[C@H](O)[C@@H](O)[C@H](O)[C@H]1CO | 2.17% | 1.74% | 3.33% | 2.76% | 4.58% | 1.44% | 6.31% | 2.25% | 4.59% | 1.39%
14 | CCOC(=O)C1=C(C)NC(C)=C(C(=O)OC)C1c1cccc([N+](=O)[O-])c1 (stereo not given) | -2.41% | 0.972% | 1.75% | -2.12% | 0.389% | -2.9% | 37.3% | -0.292% | -8.45% | 2.39%
15 | CN1[C@@H]2CC[C@H]1CC(OC(=O)c1c[nH]c3ccccc13)C2 (stereo not given in full) | 4.79% | 5.76% | 6.41% | 23.4% | 7.53% | 1.59% | 58.8% | 9.21% | 1.15% | 0.619%
16 | CCOc1ccc(NC(C)=O)cc1 | 1.41% | 1.55% | 3.09% | 2.76% | 2.76% | -0.142% | 47.6% | 2.49% | -4.96% | 1.58%
17 | OC(Cn1cncn1)(Cn1cncn1)c1ccc(F)cc1F | 0.884% | -0.267% | 1.06% | 1.31% | 1.3% | 1.42% | 1.54% | -0.234% | 1.91% | 0.862%
18 | CN(C)CCN(Cc1ccccc1)c1ccccn1 | 1.64% | 2.34% | 0.0331% | 3.36% | 5.32% | 0.326% | -1.72% | -0.134% | 1.29% | 2.37%
19 | CNCC[C@@H](Oc1ccccc1C)c1ccccc1 | 1.02% | 2.33% | 2.36% | 0.537% | 2.58% | -1.18% | 8.5% | 3.36% | 4.57% | 1.41%
20 | CSc1nc2cc(Cl)c(Oc3cccc(Cl)c3Cl)cc2[nH]1 | 1.22% | -0.121% | -0.253% | 0.647% | 4.81% | 3.1% | -0.0294% | 2.29% | 1.54% | 2.86%
21 | CC1OC(n2cc(F)c(=O)[nH]c2=O)C(O)C1O (stereo not given) | -0.415% | 1.44% | -1.58% | 1.19% | -0.346% | 1.76% | -0.812% | 2.36% | 0.29% | 1.21%
22 | CCCC1O[C@@H]2C[C@H]3[C@@H]4CCC5=CC(=O)C=C[C@]5(C)[C@H]4[C@@H](O)C[C@]3(C)[C@]2(C(=O)CO)O1 (stereo not given in full) | 2.07% | -0.133% | -1.11% | 3.67% | 3.05% | 1.13% | -0.0191% | 40.8% | -5.45% | 18.8%
